Source: the supplement of paper PMC6992640
± gives the standard deviation of the averaged measurements.

Columns and labels:
Assay in all cases: cell viability (% of vehicle); higher = less cytotoxic
HCI01 [1] = cells of a triple-negative basal-like breast cancer xenograft; settings: 1 µM; 72 h
UCD52 [2] = cells of a triple-negative basal-like breast cancer xenograft; settings: 1 µM; 72 h
WHIM2 [3] = cells of a triple-negative basal-like breast cancer xenograft; settings: 1 µM; 72 h
WHIM30 [4] = cells of a triple-negative basal-like breast cancer xenograft; settings: 1 µM; 72 h
HCI01 [5] = settings: 10 µM; 72 h
HCI03 = cells of an ER-positive luminal breast cancer xenograft; settings: 10 µM; 72 h
HCI09 = cells of a triple-negative luminal androgen receptor type breast cancer xenograft; settings: 10 µM; 72 h
HCI11 = cells of an ER-positive luminal breast cancer xenograft; settings: 10 µM; 72 h
HCI16 = cells of a triple-negative basal-like breast cancer xenograft; settings: 10 µM; 72 h
UCD52 [6] = settings: 10 µM; 72 h
WHIM2 [7] = settings: 10 µM; 72 h
WHIM30 [8] = settings: 10 µM; 72 h
HCI13 = cells of an ER-positive luminal breast cancer xenograft; settings: 10 µM; 72 h

Compound | cell viability (HCI01 [1]) | cell viability (UCD52 [2]) | cell viability (WHIM2 [3]) | cell viability (WHIM30 [4]) | cell viability (HCI01 [5]) | cell viability (HCI03) | cell viability (HCI09) | cell viability (HCI11) | cell viability (HCI16) | cell viability (UCD52 [6]) | cell viability (WHIM2 [7]) | cell viability (WHIM30 [8]) | cell viability (HCI13)
COc1cccc2c1C(=O)c1c(O)c3c(c(O)c1C2=O)CC(O)(C(=O)CO)CC3OC1CC(N)C(O)C(C)O1.Cl (stereo not given) [Doxorubicin (Adriamycin) HCl] | 93.6 | 38.7 | 26.8 | 45.9 | 70.4 ± 23 | 196 | 29.7 ± 8.2 | 41.4 | 66.1 | 33.1 ± 1.4 | 35.6 ± 6.6 | 77 ± 21 | 
NC(=O)c1cnccn1 [Pyrazinamide] |  |  |  |  | 66.5 ± 42 | 126 | 90.8 ± 15 | 93.8 | 98.9 | 85.8 ± 0.98 | 90.2 ± 30 |  | 99.7 ± 1.4
O=C(c1cc(Cc2n[nH]c(=O)c3ccccc23)ccc1F)N1CCN(C(=O)C2CC2)CC1 |  |  |  |  | 166 ± 50 | 112 | 72.2 ± 9.9 | 129 | 166 | 117 ± 16 | 105 ± 6.3 |  | 103 ± 5.2
Cc1c(OCC(F)(F)F)ccnc1CS(=O)c1nc2ccccc2[nH]1 (stereo not given) [Lansoprazole] |  |  |  |  | 170 ± 24 | 160 | 97.4 ± 32 | 128 | 144 | 190 ± 5.9 |  |  | 142 ± 24
COC(=O)Nc1nc2ccc(Sc3ccccc3)cc2[nH]1 [Fenbendazole] |  |  |  |  | 193 ± 48 | 129 | 182 ± 25 | 129 | 153 | 121.4 ± 0.081 | 142 ± 20 |  | 155 ± 32
CCOC(=O)c1c(C)n(C)c2ccc(O)cc12 [Mecarbinate] |  |  |  |  | 72.1 ± 43 | 152 | 111 ± 4.2 | 90.9 | 115 | 87.3 ± 3.8 | 99.6 ± 22 |  | 135 ± 14
O=C(Nc1ccccc1)c1ccccc1O [Salicylanilide] |  |  |  |  | 165 ± 40 | 133 | 143 ± 34 | 111 | 153 | 123 ± 4.3 | 160 ± 20 |  | 98.3 ± 6.3
CS(=O)(=O)CCNCc1ccc(-c2ccc3ncnc(Nc4ccc(OCc5cccc(F)c5)c(Cl)c4)c3c2)o1 [Lapatinib] |  |  |  |  | 112 ± 63 | 45.4 | 39.3 ± 17 | 98.8 | 168 | 51.2 ± 3.6 | 40.7 ± 5.3 |  | 42.2 ± 0.47
CCC1(c2ccccc2)C(=O)NCNC1=O [Primidone] |  |  |  |  | 78.1 ± 54 | 162 | 105 ± 2.9 | 90.6 | 121 | 85.1 ± 8.9 | 100 ± 33 |  | 134.7 ± 0.7
CCCc1cc(=O)[nH]c(=S)[nH]1 [Propylthiouracil] |  |  |  |  | 70.4 ± 44 | 153 | 100 ± 12 | 97.8 | 120 | 91.2 ± 3.8 | 100 ± 38 |  | 143 ± 30
Cc1nc(=O)c2cc(CN(C)c3ccc(C(=O)NC(CCC(=O)O)C(=O)O)s3)ccc2[nH]1 (stereo not given) [Raltitrexed] |  |  |  |  | 93.9 ± 5.5 | 122 | 104 ± 27 | 86.9 | 99 | 106 ± 4 | 116 ± 2 |  | 95.59 ± 0.3
Cc1c(OCC(F)(F)F)ccnc1CS(=O)c1nc2ccccc2[n-]1.[Na+] (stereo not given) [Lansoprazole sodium] |  |  |  |  | 181 ± 1.4 | 145 | 124 ± 9 | 163 | 152 | 138.2 ± 0.31 | 143 ± 9.9 |  | 135 ± 5.7
CCC(=C(CC)c1ccc(O)cc1)c1ccc(O)cc1 [Diethylstilbestrol] |  |  |  |  | 59.1 ± 40 | 95.7 | 61.4 ± 39 | 75.5 | 107 | 78.3 ± 8.4 | 116 ± 51 | 83.8 ± 11 | 41 ± 12
CCCSc1ccc2nc(NC(=O)OC)[nH]c2c1 [Albendazole] |  |  |  |  | 166 ± 38 | 131 | 172 ± 35 | 93.6 | 160 | 95.4 ± 25 | 123 ± 28 |  | 127 ± 10
CCOC(=O)C(CCc1ccccc1)NC(C)C(=O)N1Cc2ccccc2CC1C(=O)O.Cl (stereo not given) [Quinapril HCl] |  |  |  |  | 61.5 ± 37 | 111 | 72.7 ± 10 | 94.8 | 96.9 | 83.7 ± 5.6 | 95.1 ± 3.9 | 105 ± 14 | 104 ± 5.7
